Drawing on PubChem BioAssay (EPA / NIEHS), this text covers outcome and AC50 for 12 compounds.

A short description of experiment [1]: TOX21_p53_BLA_p2_viability: Viability Assessment in the Tox21 HCT-116 p53 Agonism Beta-lactamase Assay, Phase 2 (AID 2283591).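 Also: actives lower the ATP signal meaning cytotoxicity.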 The method in brief: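 HCT116 p53-bla cells, 4000/well, dosed after 5 h plating (217-fold dilution of DMSO stocks) and incubated 16 h at 37C. Viability taken as cellular ATP by CellTiter-Glo luminescence after 30 min RT; signal loss marks cytotoxicity.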

For experiment [2], the target named is Cellular tumor antigen p53 (Homo sapiens) (UniProt P04637). Kind of experiment: TOX21_p53_BLA_p2_ratio: Tox21 HCT-116 p53 Agonism Beta-lactamase Assay, Ratio, Phase 2 (AID 2283592). The method in brief:
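Cleaved-to-uncleaved substrate ratio (460 vs 530 nm) measured in HCT116 cells with an inducible beta-lactamase reporter linked to p53 activity. Compounds incubated 16 h at 37C before 2 h room-temperature CCF4-AM loading.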

Experiment [3] can be described thus: TOX21_p53_BLA_p3_viability: Viability Assessment in the Tox21 HCT-116 p53 Agonism Beta-lactamase Assay, Phase 3 (AID 2283593).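 Also: cells exposed to compound for 16 h before reading.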 The method in brief: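 HCT116 cells, 4000/well, dosed 5 h after plating by pin transfer (217-fold dilution from DMSO stock) and incubated 16 h at 37C, 5% CO2. Viability read as ATP luminescence with CellTiter-Glo after 30 min at room temperature.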

Experiment [4] in a line: TOX21_p53_BLA_p4_viability: Viability Assessment in the Tox21 HCT-116 p53 Agonism Beta-lactamase Assay, Phase 4 (AID 2283597).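 Also: hits lower the luminescence signal meaning cytotoxicity.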 The method in brief:
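Viability is taken as cellular ATP: after 16 h compound exposure of HCT116 cells and a 2 h room-temperature CCF4-AM substrate step, CellTiter-Glo reagent is added and luminescence is measured 30 min later.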

The target in experiment [5] is Cellular tumor antigen p53 (Homo sapiens) (UniProt P04637). The experiment in a line: TOX21_p53_BLA_p5_ratio: Tox21 HCT-116 p53 Agonism Beta-lactamase Assay, Ratio, Phase 5 (AID 2283599). The essentials:
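HCT-116 p53-bla cells (4000/well) plated 5 h, dosed with compound (217-fold DMSO dilution) for 16 h at 37 C; CCF4-AM substrate 2 h at room temperature. Activity is the 460/530 nm emission ratio (405 nm excitation), fitted in gain-of-signal direction versus DMSO.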

Experiment [6] can be described thus: TOX21_p53_BLA_p5_viability: Viability Assessment in the Tox21 HCT-116 p53 Agonism Beta-lactamase Assay, Phase 5 (AID 2283600). The method in brief: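 Viability is taken from cellular ATP content, measured by luciferase luminescence in the same wells after the beta-lactamase ratio read. Cells are seeded at 4000 per well and exposed to DMSO-dissolved compounds, diluted 217-fold, for 16 h.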

In experiment [7] the target is Cellular tumor antigen p53 (Homo sapiens) (UniProt P04637). Kind of experiment: TOX21_p53_BLA_p4_ratio: Tox21 HCT-116 p53 Agonism Beta-lactamase Assay, Ratio, Phase 4 (AID 2283601). The essentials: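 HCT-116 p53 beta-lactamase reporter cells (4000/well) preincubated 5 h, then compound (217-fold dilution of DMSO stock) for 16 h at 37C. CCF4-AM substrate added 2 h at room temperature; 460/530 nm emission ratio fitted upward versus DMSO.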

Experiment [8] is described as follows: CCTE_Harrill_HTTr_Viability_MCF7: CCTE's 6-hour Cell Viability Assessment for the High-Throughput Transcriptomics (HTTr) Platform, in MCF-7 cells cultured in DMEM + 10% fetal bovine serum, Harrill Lab (AID 2284010; active = hit-call score of the fitted dose curve at least 0.9, where 1 is the maximum; inactive = score below 0.9). The essentials: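 PI exclusion, high-content imaging; 8-pt dilution series, 6 h exposure; bidirectional fit vs DMSO (neg. ctrl/baseline); gain of signal = loss of membrane integrity.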

Experiment [9] in a line: CCTE_Harrill_HTTr_Apoptosis_MCF7: CCTE's 6-hour Apoptosis Assessment for the High-Throughput Transcriptomics (HTTr) Platform, in MCF-7 cells cultured in DMEM + 10% fetal bovine serum, Harrill Lab (AID 2284011; active = hit-call score of the fitted dose curve at least 0.9, where 1 is the maximum; inactive = score below 0.9). The essentials: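 Cells are dosed with test chemicals at eight concentrations and imaged 6 hours later for caspase-3/7 activity using a green fluorogenic detection reagent. Activity is fitted in both directions against DMSO controls.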

Experiment [10] is described as follows: CCTE_Harrill_HTTr_CellCount_MCF7: CCTE's Cell Proliferation Assessment for the High-Throughput Transcriptomics (HTTr) Platform, Harrill Lab (AID 2284012).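 Also: count of Hoechst-stained nuclei per well by high-content imaging in MCF-7 cells; cells exposed to compound for six hours; intended direction is loss of nuclei count meaning fewer cells.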 The method in brief: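 Readout: Hoechst nuclear count by high-content imaging. MCF-7, 8-point dilution series, 6 h exposure. Bidirectional fit vs DMSO baseline.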
Experiment [11] is described as follows: TOX21_PR_BLA_Followup_Agonist_viability: Viability Assessment in the Tox21 HEK293 Progesterone Receptor (PR) Agonism Beta-lactamase Follow-Up Assay (AID 2283935).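 Also: signal loss means lower viability so actives are cytotoxic.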 The essentials: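 Luminescent ATP quantitation (CellTiter-Glo, 30 min, room temperature) in the same wells as the beta-lactamase read, on PR-UAS-bla HEK293T cells exposed to compound for 16 hr at 37C in 2% charcoal-stripped serum.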

A short description of experiment [12]: TOX21_PR_BLA_Followup_Antagonist_viability: Viability Assessment in the Tox21 HEK293 Progesterone Receptor (PR) Antagonism Beta-lactamase Follow-Up Assay (AID 2283936).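 Also: cells exposed to compound with R5020 agonist for 16 h; hits lower the luminescence signal meaning cytotoxicity.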 The essentials: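 PR-UAS-bla HEK293T cells in medium with 2% charcoal-stripped FBS were treated with compounds plus R5020 for 16 hr at 37C. After the beta-lactamase read, CellTiter-Glo was added to the same wells and luminescence read after 30 min at room temperature.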

The nature of experiment [13]: TOX21_PR_LUC_Followup_Antagonist_viability: Viability Assessment in the Tox21 HEK293 Progesterone Receptor (PR) Antagonism Luciferase Follow-Up Assay (AID 2283940). The method in brief:
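Read-out: CellTiter-Glo ATP luminescence, loss of signal taken as reduced viability. Cells: HEK293-PR-A-luc, 3,000/well, 5 h settling, then 16 h compound exposure at 37C, 0% CO2.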

A short description of experiment [14]: TOX21_PR_LUC_Followup_Agonist_viability: Viability Assessment in the Tox21 HEK293 Progesterone Receptor (PR) Agonism Luciferase Follow-Up Assay (AID 2283941).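 Also: loss of signal means cytotoxicity so actives lower viability.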 The method in brief:
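Cytotoxicity counter-screen: ATP content by CellTiter-Glo luminescence, loss of signal = reduced viability. HEK293-PR-A-luc, 3,000 cells/well, compound exposure 16 h, 37C.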

Results filed as inconclusive are left out. Activity calls are given as the source filed them. The calls were made as follows, unless noted: active = hit-call score of the fitted dose curve at least 0.9, where 1 is the maximum; inconclusive = response in the unintended direction; inactive = score below 0.9.

Cellular tumor antigen p53 (Homo sapiens), sequence (P04637 whole entry, looked up): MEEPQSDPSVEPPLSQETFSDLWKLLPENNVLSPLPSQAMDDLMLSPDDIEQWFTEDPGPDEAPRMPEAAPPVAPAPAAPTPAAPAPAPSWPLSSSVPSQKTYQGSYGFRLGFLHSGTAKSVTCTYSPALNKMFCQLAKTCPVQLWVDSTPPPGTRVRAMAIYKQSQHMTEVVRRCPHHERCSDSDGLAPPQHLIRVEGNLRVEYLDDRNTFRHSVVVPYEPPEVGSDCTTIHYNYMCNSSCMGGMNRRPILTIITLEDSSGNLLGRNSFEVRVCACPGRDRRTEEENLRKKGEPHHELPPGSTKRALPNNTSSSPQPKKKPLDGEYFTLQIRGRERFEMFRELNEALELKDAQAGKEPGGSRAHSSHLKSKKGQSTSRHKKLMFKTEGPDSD

As to `O=C(O)c1ccc(OCCCOc2ccc(C(=O)O)cc2)cc1`, the compound was called inactive in [1], in experiment [2], in experiment [3], in [4], in experiment [5] and in experiment [6]. In addition, the outcome in experiment [7] was inactive.
In the case of `C=CCN1C[C@H](C(=O)N(CCCN(C)C)C(=O)NCC)C[C@@H]2c3cccc4[nH]cc(c34)C[C@H]21`, the result in experiment [1], in experiment [2], in [3], in experiment [4], in experiment [5] and in [6] was inactive. Moreover, the result in [7] was inactive.
As for `COC(=O)C1=C(C)NC(C)=C(C(=O)O[C@@H]2CCCN(Cc3ccccc3)C2)[C@@H]1c1cccc([N+](=O)[O-])c1`, the result in [1], in experiment [2], in experiment [3], in [4], in experiment [5] and in experiment [6] was inactive. The outcome in experiment [7] was inactive.
One may read the AC50 as the concentration giving half of the maximal activity seen. With `C[C@]12C=CC(=O)N[C@@H]1CC[C@@H]1[C@@H]2CC[C@]2(C)[C@@H](C(=O)Nc3cc(C(F)(F)F)ccc3C(F)(F)F)CC[C@@H]12`, the compound was classed as inactive in [1], in [2], in experiment [4], in [5], in [6] and in [7]. In addition, the AC50 in experiment [3] is 7.37 µM (active).
Turning to `CC(C)=CCC/C(C)=C/CC/C(C)=C/CC/C=C(\C)CC/C=C(\C)CCC=C(C)C`, the result in [1], in experiment [2], in experiment [3], in experiment [4] and in experiment [6] was inactive.
As for `O=C1c2ccccc2Cc2ccccc21`, the result in [1], in experiment [2], in experiment [3], in experiment [4], in [5] and in experiment [6] was inactive. Further, in experiment [7], the result was inactive.
On to `CC1Cc2ccccc2N1NC(=O)c1ccc(Cl)c(S(N)(=O)=O)c1` (stereo not drawn), for which the compound was classed as inactive in experiment [1], in [2], in experiment [3], in experiment [4], in experiment [5] and in experiment [6]. For the same compound, the result in experiment [7], in experiment [8], in [9] and in experiment [10] was inactive.
With `CCOc1ccc(N=Nc2ccc(N)cc2N)cc1`, the result in experiment [1], in experiment [2], in [3], in [4], in experiment [5] and in [6] was inactive. Further, in experiment [7], the result was inactive.
With `CCOC(=O)NNc1ccc(N(CC)CC(C)O)nn1` (stereo not drawn), the compound was classed as inactive in experiment [1], in experiment [2], in [3], in [4], in [5] and in experiment [6]. In [7], the outcome was inactive.
As for `C[N+]1(C)CCC(OC(=O)C(O)(c2ccccc2)C2CCCC2)C1` (stereo not drawn), the outcome in [1], in [2], in [3], in [4], in experiment [5] and in experiment [6] was inactive. The result in [7] was inactive.
Regarding `C[C@]12CCC(=O)C=C1[C@@H]1C[C@@H]1[C@H]1[C@@H]3[C@@H]4C[C@@H]4[C@@]4(CCC(=O)O4)[C@@]3(C)CC[C@@H]12`, the result in experiment [1], in experiment [3], in [4], in experiment [5], in [6] and in experiment [11] was inactive. Besides, the compound was classed as inactive in experiment [12], in [13] and in [14]. In addition, the AC50 in experiment [2] was 43.4 µM (active).
Consider `C=Cc1ccccc1`, for which the outcome in experiment [1], in experiment [2], in experiment [3], in experiment [4], in experiment [5] and in experiment [6] was inactive. In [7], the outcome was inactive.
